The source of these data is the supplement of paper PMC3342239.

Counter-ions that a name gives are not always drawn.

This assay deals with Saccharomyces cerevisiae. Description: fraction of cells in G1 phase (DNA content, flow cytometry); higher = more cells with unreplicated DNA (G1 delay). The following applies: temperature: 30 C, YPD. The gist of the method:
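Overnight cultures of sensitized JTY2953 were diluted 1∶200 into drug at a final 20 µg/ml and fixed after 6–7 h, and further runs treated dividing JTY2953 or BY4741, fixing them 6 h and 4.33 h later respectively. All growth used YPD at 30°C with S. cerevisiae and library drugs. After ethanol fixation and SYTOX Green staining, flow cytometry recorded 10,000 events. The G1 fraction equals the Dean-Jett-Fox G1 peak area over the G1 plus G2/M areas.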
(A flow cytometer gives signals particle by particle.)

[1] abbreviates: JTY2953 pdr5 snq2 (sensitized), drug added to: actively dividing cells, 6 h.
The mark [2] stands for this setting: JTY2953 pdr5 snq2 (sensitized), drug added to: cultures diluted from stationary phase, 6-7 h.
Setting [3] is: BY4741 PDR5+ SNQ2+, drug added to: actively dividing cells, 4.33 h.

For `CN(C)CCOc1ccc(/C(=C(/CCCl)c2ccccc2)c2ccccc2)cc1` [Toremifene] (49.2645 µM), the “fraction of cells in G1 phase” value stood at 0.524 under setting [1] and 0.901 under setting [2].

For `NC1CCN(c2c(F)cc3c(=O)c(C(=O)O)cn(C4CC4)c3c2Cl)C1` (stereo not given) [Clinafloxacin HCl] (54.6755 µM), the “fraction of cells in G1 phase” value runs as follows: under setting [3], 0.359; under setting [2], 0.254.

Consider `Fc1ccc(C(c2ccc(F)cc2)N2CCN(C/C=C/c3ccccc3)CC2)cc1` [Flunarizine-2HCl] (41.8936 µM), for which the “fraction of cells in G1 phase” value by setting is: under setting [3], 0.442; under setting [1], 0.761; under setting [2], 0.605.

`Clc1ccc(C(Cn2ccnc2)OCc2ccsc2Cl)c(Cl)c1` (stereo not given) [Tioconazole] (51.5839 µM): the “fraction of cells in G1 phase” value reads like this: under setting [1], 0.427; under setting [2], 0.863.

For the compound `CCC(C)n1ncn(-c2ccc(N3CCN(c4ccc(OCC5COC(Cn6cncn6)(c6ccc(Cl)cc6Cl)O5)cc4)CC3)cc2)c1=O` (stereo not given) [Itraconazole] (28.3427 µM), the “fraction of cells in G1 phase” value under setting [3] was determined as 0.493, the “fraction of cells in G1 phase” value under setting [1] turned out to be 0.751 and the “fraction of cells in G1 phase” value under setting [2] turned out to be 0.667.

`Cc1ccc(C)c(OCCCC(C)(C)C(=O)O)c1` [Gemfibrozil] (79.8911 µM): the “fraction of cells in G1 phase” value was 0.51 under setting [3], 0.667 under setting [1] and 0.611 under setting [2].

For `Fc1ccc([C@@H]2CCNC[C@H]2COc2ccc3c(c2)OCO3)cc1` [Paroxetine HCl] (60.7211 µM), the “fraction of cells in G1 phase” value is 0.468 under setting [3] and 0.387 under setting [2].

As to `CC[C@H](C)C(=O)O[C@H]1C[C@@H](C)C=C2C=C[C@H](C)[C@H](CC[C@@H]3C[C@@H](O)CC(=O)O3)[C@H]21` [Lovastatin] (49.4375 µM), the “fraction of cells in G1 phase” value reads like this: under setting [3], 0.402; under setting [1], 0.698; under setting [2], 0.747.

As for `CC(CN1c2ccccc2Sc2ccccc21)N(C)C` (stereo not given) [Promethazine HCl] (70.317 µM), the “fraction of cells in G1 phase” value was 0.437 under setting [3] and 0.204 under setting [2].

In the case of `O=c1[nH]c2ccccc2n1CCCN1CCN(C(c2ccccc2)c2ccccc2)CC1` [Oxatomide] (46.886 µM), the “fraction of cells in G1 phase” value worked out at 0.433 under setting [3], 0.791 under setting [1] and 0.836 under setting [2].

With `CCN(CC)CCOc1ccc(C(=C(Cl)c2ccccc2)c2ccccc2)cc1` [Clomiphene citrate] (49.2645 µM), the “fraction of cells in G1 phase” value worked out at 0.388 under setting [1] and 0.88 under setting [2].

Take `Clc1ccc(CCC(Cn2ccnc2)Sc2c(Cl)cccc2Cl)cc1` (stereo not given) [Butoconazole nitrate] (42.123 µM): the “fraction of cells in G1 phase” value under setting [1] worked out at 0.478 and the “fraction of cells in G1 phase” value under setting [2] was determined as 0.904.

Turning to `CC[C@@]1(O)C[C@H](O[C@H]2C[C@H](N(C)C)[C@H](O[C@H]3C[C@H](O)[C@H](O[C@H]4CCC(=O)[C@H](C)O4)[C@H](C)O3)[C@H](C)O2)c2c(cc3c(c2O)C(=O)c2c(O)cccc2C3=O)[C@H]1C(=O)OC` [Aclarubicin] (24.6339 µM), the “fraction of cells in G1 phase” value under setting [3] was 0.431 and the “fraction of cells in G1 phase” value under setting [2] is 0.364.

As for `C=C1/C(=C\C=C2/CCC[C@]3(C)[C@@H]([C@H](C)/C=C/[C@@H](O)C4CC4)CC[C@@H]23)C[C@@H](O)C[C@@H]1O` [Calcipotriene] (48.471 µM), the “fraction of cells in G1 phase” value is, setting by setting: under setting [1], 0.375; under setting [2], 0.634.

In the case of `C=C1/C(=C\C=C2/CCC[C@]3(C)[C@@H]([C@H](C)CCCC(C)C)CC[C@@H]23)C[C@@H](O)C[C@@H]1O` [Alfacalcidol] (49.9188 µM), the “fraction of cells in G1 phase” value is 0.469 under setting [3], 0.651 under setting [1] and 0.606 under setting [2].

Regarding `CC(=O)[C@]1(O)Cc2c(O)c3c(c(O)c2[C@@H](O[C@H]2C[C@H](N)[C@H](O)[C@H](C)O2)C1)C(=O)c1ccccc1C3=O` [Idarubicin] (40.2005 µM), the “fraction of cells in G1 phase” value runs as follows: under setting [3], 0.14; under setting [2], 0.291.

Take `CCOC(=O)N1CCC(=C2c3ccc(Cl)cc3CCc3cccnc32)CC1` [Loratadine] (52.2338 µM): the “fraction of cells in G1 phase” value by setting is: under setting [1], 0.448; under setting [2], 0.778.
